Source: PubChem BioAssay (NCI)
About 79,000 compounds went through this panel and 15% of them were active in at least one assay; those are over-represented in the sample as a whole. Values without a mark were called inactive. Calls of active or inactive are those of the source. No stated cut-off is given here; in the data, active means growth inhibition above about 70%; inactive means the rest.

Experiments:
[1] = NCI Yeast Anticancer Drug Screen. Data for the rad50 strain (AID 155);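 further: 0% = growth of vehicle-only cultures of the same strain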; conditions: S. cerevisiae rad50 strain growth inhibition, active compounds read high
Outline: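 Compounds were tested on a yeast strain with an engineered DNA damage repair alteration; the reported value is growth inhibition normalised to vehicle treatment.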

[2] = NCI Yeast Anticancer Drug Screen. Data for the mec2-1 strain (AID 157); conditions: S. cerevisiae mec2-1 strain, active compounds read high
Outline: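 mec2-1 yeast strain, carrying an alteration in DNA damage repair or cell cycle control, was exposed to compounds; growth inhibition was measured relative to vehicle-treated controls.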

[3] = NCI Yeast Anticancer Drug Screen. Data for the sgs1 mgt1 strain (AID 161);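 further: 0% = growth of cultures given vehicle only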; conditions: S. cerevisiae sgs1 mgt1 strain, active compounds read high
Outline: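 Growth of a repair-deficient yeast mutant was monitored after compound treatment and expressed as inhibition relative to vehicle-treated cultures.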

[4] = NCI Yeast Anticancer Drug Screen. Data for the cln2 rad14 strain (AID 165);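 further: 0% = growth equal to vehicle treated cultures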; conditions: S. cerevisiae cln2 rad14 strain, active compounds read high
Outline: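 Yeast carrying cln2 and rad14 alterations (cell cycle control and DNA damage repair) were exposed to compounds. Growth inhibition was measured against vehicle-treated controls.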

[5] = NCI Yeast Anticancer Drug Screen. Data for the bub3 strain (AID 167); conditions: S. cerevisiae bub3 mutant strain, active compounds read high
Outline: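 Growth of a checkpoint-deficient yeast mutant is measured after compound exposure. Values represent inhibition relative to vehicle.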

[6] = NCI Yeast Anticancer Drug Screen. Data for the mlh1 rad18 strain (AID 175); conditions: S. cerevisiae mlh1 rad18 strain growth inhibition, active compounds read high
Outline: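 Growth inhibition of the yeast strain was measured after compound exposure and expressed relative to vehicle-treated controls. The strain carries defined defects in DNA damage repair.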

[7] = at 5.0 µM (retest, dose inferred, filed as 0.5)
[8] = at 50.0 µM (retest, dose inferred, filed as 5.0)

| SMILES | growth inhibition [1, 7] | growth inhibition [1, 8] | growth inhibition ([1]; at 50.0 µM) | growth inhibition [2, 7] | growth inhibition [2, 8] | growth inhibition ([2]; at 50.0 µM) | growth inhibition [3, 7] | growth inhibition [3, 8] | growth inhibition ([3]; at 50.0 µM) | growth inhibition [4, 7] | growth inhibition [4, 8] | growth inhibition ([4]; at 50.0 µM) | growth inhibition [5, 7] | growth inhibition [5, 8] | growth inhibition ([5]; at 50.0 µM) | growth inhibition [6, 7] | growth inhibition [6, 8] | growth inhibition ([6]; at 50.0 µM) |
| --- | --- | --- | --- | --- | --- | --- | --- | --- | --- | --- | --- | --- | --- | --- | --- | --- | --- | --- |
| CCC(c1ccc(OC)cc1)C(O)(CC)c1ccc(OC)cc1 (stereo not given) | -4% | 98% (active) | 99% (active) | -7% | 99% (active) | 98.8% (active) | -11% | 98% (active) | 98.4% (active) | -10% | 99% (active) | 98% (active) | 11% | 99% (active) | 98.9% (active) | -3% | 98% (active) | 98.6% (active) |
| CCCCCCCCCC1OCC(O)CO1 (stereo not given) (tested in a mixture with another compound) | 7% | 66% | 99% (active) | 9% | 79% (active) | 96.1% (active) | 10% | 96% (active) | 98.7% (active) | 3% | 90% (active) | 86.4% (active) | 8% | 87% (active) | 89.3% (active) | 12% | 98% (active) | 99.5% (active) |
| CCCCCCCCCCCCn1cnc2ncnc(Cl)c21 | 6% | 48% | 98.2% (active) | 7% | 54% | 99% (active) | 11% | 68% | 98.7% (active) | 2% | 28% | 98.4% (active) | -4% | 41% | 98.8% (active) | 6% | 63% | 98.6% (active) |
| CC(C)NC(=O)CN1C(=O)NC(C)(c2ccccc2)C1=O (stereo not given) | -4% | -1% | 75.5% (active) | 6% | 8% | 67% | -4% | 11% | 53.5% | 2% | -3% | 90.8% (active) | -3% | 1% | 79.2% (active) | 11% | 13% | 70.3% (active) |
| O=C(Oc1cc(Cl)c(Cl)cc1Cl)c1ccco1 | 0% | -1% | -1.8% | 4% | 5% | -5.4% | 0% | -3% | 23.9% | 3% | -5% | -10.2% | 30% | 18% | 84.8% (active) | 1% | -4% | -0.9% |
| Oc1c(C(Nc2ccccn2)c2ccccc2)ccc2cccnc12 (stereo not given) | 8% | 97% (active) | 94.6% (active) | 19% | 97% (active) | 94.3% (active) | -4% | 96% (active) | 95.5% (active) | -11% | 94% (active) | 93% (active) | -9% | 97% (active) | 94.4% (active) | 7% | 96% (active) | 94.5% (active) |
| COc1cc(C)cc(C(=O)OCc2ccccc2)c1C1=C(Cl)C(=O)C(Cl)=CC1=O | 16% | 16% | 85.5% (active) | 12% | 12% | 83.9% (active) | 5% | 5% | 87.5% (active) | 10% | 10% | 82% (active) | -16% | -16% | 80.5% (active) | 4% | 4% | 74.5% (active) |
| CCC[CH2][Sn]([CH2]CCC)([O]C(=O)c1cc(OC)c(OC)cc1OC)[O]C(=O)c1cc(OC)c(OC)cc1OC | 88% (active) | 88% (active) | 89.8% (active) | 90% (active) | 90% (active) | 91.5% (active) | 87% (active) | 87% (active) | 90.1% (active) | 79% (active) | 79% (active) | 91.2% (active) | 85% (active) | 85% (active) | 87.2% (active) | 84% (active) | 84% (active) | 89.5% (active) |
| Cc1ccc(Cc2n[nH]c(=O)n2N2C(=O)c3ccccc3C2=O)cc1 | 18% | 16% | -24.8% | 9% | 14% | -37.2% | 9% | 9% | -33.4% | 9% | 17% | -5.1% | 18% | 13% | -25.1% | 13% | 12% | -38.2% |
| O=C(Nc1ccccc1Cl)c1cccnc1 | -146% | -174% | 6.55% | -48% | -56% | 14.8% | -56% | -70% | 9.25% | -48% | -63% | 51.6% | -63% | -81% | -7.4% | -112% | -123% | 4.45% |
| CCCC(c1ccc(O)cc1)c1ccc(O)cc1 | 1% | 98% (active) | 99.5% (active) | -5% | 99% (active) | 99.5% (active) | -1% | 95% (active) | 99.4% (active) | 12% | 96% (active) | 99.2% (active) | 1% | 97% (active) | 99.5% (active) | 0% | 96% (active) | 99.5% (active) |
| CCOC(=O)Cc1[nH]c(C(=O)c2ccccc2)cc1C(=O)c1ccccc1 | 20% | 87% (active) | -44.6% | 11% | 81% (active) | -9.35% | -1% | 88% (active) | -36.1% | 7% | 97% (active) | 5% | -2% | 97% (active) | -24.4% | 17% | 89% (active) | -42.9% |
| COc1ccc2c(c1)[n+]([O-])c(-c1ccc(Cl)cc1)c(N)[n+]2[O-] | 33% | 98% (active) | 99.2% (active) | 29% | 98% (active) | 99.3% (active) | 39% | 99% (active) | 99.3% (active) | 46% | 95% (active) | 98.8% (active) | 80% (active) | 99% (active) | 99.2% (active) | 79% (active) | 99% (active) | 99% (active) |
| CSC(=S)OC1CC(n2cnc3c(NC(=O)c4ccccc4)ncnc32)OC1CO[Si](C)(C)C(C)(C)C (stereo not given) | 1% | -1% | 6.5% | 0% | 2% | -3.65% | -1% | 2% | 10.4% | -1% | 6% | 73% (active) | -1% | -5% | 1.45% | 0% | -1% | 16.6% |
| Cc1c(N=Nc2ccc(Cl)cc2)c(-c2ccccc2)n(C2OC(CO)C(O)C(O)C2O)c(=S)c1C#N (stereo not given) | -9% | 89% (active) | 96.6% (active) | -13% | 96% (active) | 97.2% (active) | 18% | 48% | 97.5% (active) | 18% | 95% (active) | 97.1% (active) | -2% | 95% (active) | 97.3% (active) | -7% | 96% (active) | 97.4% (active) |
| c1ccc2nc3[nH]c4ccccc4c3cc2c1 | 24% | 87% (active) | 85.2% (active) | 18% | 52% | 53.6% | 14% | 40% | 50.8% | 22% | 39% | 44.8% | 18% | 46% | 50.6% | 18% | 45% | 69.2% |
| O=C(CBr)c1cc(-c2ccc(Cl)cc2)nc2ccccc12 | 86% (active) | 98% (active) | 98.9% (active) | 95% (active) | 99% (active) | 99% (active) | 100% (active) | 99% (active) | 99% (active) | 35% | 98% (active) | 98% (active) | 95% (active) | 99% (active) | 98.7% (active) | 97% (active) | 98% (active) | 98.8% (active) |
| O=C(NC1=C(Cl)C(=O)c2ccccc2C1=O)C(=O)C(C(=O)c1ccc2ccccc2c1)C1OC(=O)c2ccccc21 (stereo not given) | 33% | 85% (active) | 89.8% (active) | 16% | 59% | 63.5% | 30% | 98% (active) | 88.5% (active) | 20% | 95% (active) | 88.1% (active) | 22% | 99% (active) | 85.3% (active) | 26% | 83% (active) | 88.8% (active) |
| CC(C)(C)C1=NN=C2c3ccccc3C(=O)C21 (stereo not given) | 0% | 57% | 68.2% | -3% | 44% | 9.45% | -1% | 60% | 53.2% | -12% | 14% | 58.9% | 19% | 87% (active) | 78.7% (active) | -3% | 44% | 60.7% |
| O=C1c2ccccc2C(O)(c2ccccc2)c2c(Cl)cccc21 (stereo not given) | -1% | 27% | 82.6% (active) | -6% | 26% | 90.7% (active) | 0% | 28% | 80.8% (active) | 1% | 21% | 75.2% (active) | -5% | 14% | 80% (active) | -12% | 41% | 96.7% (active) |
